Experimental data from PubChem BioAssay (EPA / NIEHS).
Records with an inconclusive call do not appear. Active and inactive are the calls of the source. How the source made its calls: active means hit-call score of the fitted dose curve at least 0.9, where 1 is the maximum; inconclusive means response in the unintended direction; inactive means score below 0.9.

read-out: xenobiotic metabolism (CYP1A1), CYP1A1 (gene 1543); assay: CLD_CYP1A1_6hr: CellzDirect (CLD) Gene Expression Assay for xenobiotic metabolism (CYP1A1) at 6 hours (AID 2283661);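 on AC50: potency for transcript induction above DMSO vehicle baseline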
Experimental: CLD_6hr is a cell-based, multiplexed-readout assay that uses hepatocyte, a human liver primary cell, with measurements taken at 6 hours after chemical dosing in a 96-well plate.CLD_CYP1A1_6hr is one of 16 assay component(s) measured or calculated from the CLD_6hr assay. It is designed to make measurements of mRNA induction, a form of inducible reporter, as detected with chemiluminescence signals by Quantitative Nuclease Protection Assay (qNPA) technology.Data from the assay component CLD_CYP1A1_6hr was analyzed at the endpoint, CLD_CYP1A1_6hr, in the positive analysis fitting direction relative to DMSO as the negative control and baseline of activity. Using a type of inducible reporter, gain-of-signal activity can be used to understand changes in the reporter gene as they relate to the gene CYP1A1. Furthermore, this assay endpoint can be referred to as a primary readout. To generalize the intended target to other relatable targets, this assay endpoint is annotated to the cyp intended target family, where subfamily is xenobiotic metabolism.
Human hepatocyte cultures were treated daily for two consecutive days with fresh dosing solutions containing appropriate concentrations of the 320 ToxCast chemicals (chemical identities were blinded to CellzDirect and other ToxCast collaborators), vehicle control (0.2% DMSO), and positive control inducers as summarized in Table 1. Due to the large number of treatment groups and chemicals examined, the ToxCast chemicals were divided into two groups (spanning two independent cultures of hepatocytes from separate donor preparations (Hu778: ToxCast plates 1 and 2; Hu776: ToxCast plates 3 and 4). Each preparation of human hepatocyte cultures was treated with respective vehicle control, medium only control, set of six positive controls/reference chemicals for the five hepatic receptor pathways, and a subset of eight of the ToxCast chemicals (indoxacarb, pyrithiobac-sodium, norflurazon, cyhalofop-butyl, methomyl, thiram, acetochlor, and propiconazole). These replicate data, coupled with internal replicates designed within the blinded ToxCast chemical library, provided additional data to evaluate interindividual differences between hepatocyte preparations and their potential impact on chemical profiles.Cell morphology and integrity were evaluated using phase-contrast microscopy as an indicator of hepatocyte cell health (Tyson & Green, 1987). Cultures for each treatment group (i.e., media, vehicle [0.2% DMSO], positive control inducers [multiple concentrations], and the ToxCast chemicals [multiple concentrations]) were observed and cell morphology was assessed relative to vehicle control cultures at each harvest time point (0, 6, 24, or 48 h). […] Images were evaluated at the conclusion of the study to assess changes in cell integrity and account for the effects of chemical exposure on uncharacteristic changes in concentration-dependent gene expression profiles. The results from these determinations of apparent cytotoxicity were annotated (yes/no) alongside the corresponding qNPA data for reference.At the conclusion of each treatment period, hepatocyte cultures (96-well) were washed with 1 volume of HBSS, lysed by addition of 25 ul ArrayPlate lysis buffer (HTG, Tucson, AZ), and 70 ul/well of Denaturation Oil, denatured by incubation at 95C for 10 min, and frozen at approximately -70C until analysis by nuclease protection assay (qNPA) (Roberts et al., 2007). For qNPA analysis, cell lysates were thawed at 50C for approximately 30 min, qNPA probes were added, and samples were incubated at 95C for 10 min to begin the detection process by denaturing the target RNA, dissociating the duplexes and secondary structure hybridization. At the conclusion of the hybridization period, S1 nuclease reagent was added to each sample to digest all nonprotected nucleotides at 50C for 60-90 min. […]

Compound	outcome	AC50
CN(C)C(=O)Nc1cccc(C(F)(F)F)c1	inactive	–
CCOP(=O)(NC(C)C)Oc1ccc(SC)c(C)c1 (stereo not given)	–	2.72 µM (active)
CCCOCC(=Nc1ccc(Cl)cc1C(F)(F)F)n1ccnc1	–	1.9 µM (active)
COc1cccc(C(=O)NN(C(=O)c2cc(C)cc(C)c2)C(C)(C)C)c1C	inactive	–
O=C(O)c1cc(Oc2ccc(C(F)(F)F)cc2Cl)ccc1[N+](=O)[O-]	inactive	–
CCOP(=S)(OCC)Oc1cc(C)nc(C(C)C)n1	–	0.682 µM (active)
Cc1nn(-c2cc(NS(C)(=O)=O)c(Cl)cc2Cl)c(=O)n1C(F)F	inactive	–
CC(C1CC1)C(O)(Cn1cncn1)c1ccc(Cl)cc1 (stereo not given)	–	0.0103 µM (active)
CNc1cnn(-c2cccc(C(F)(F)F)c2)c(=O)c1Cl	–	3.97 µM (active)
CC1=NNC(=O)N(/N=C/c2cccnc2)C1	–	20 µM (active)
CCc1cnc(C2=NC(C)(C(C)C)C(=O)N2)c(C(=O)O)c1 (stereo not given)	inactive	–
CC(COc1ccc(Oc2ccccc2)cc1)Oc1ccccn1 (stereo not given)	inactive	–
Cc1cc(C2CC2)nc(Nc2ccccc2)n1	–	2.2 µM (active)
CCC(=NOC/C=C/Cl)C1=C(O)CC(C2CCOCC2)CC1=O (stereo not given)	inactive	–
CCCSP(=O)(OCC)Oc1ccc(Br)cc1Cl (stereo not given)	–	10.2 µM (active)
CCCSP(=O)(OCC)SCCC	–	1.9 µM (active)
C#CCC1=C(C)C(OC(=O)C2C(C=C(C)C)C2(C)C)CC1=O (stereo not given)	inactive	–
CN(C)[C@@H]1C(=O)C(C(N)=O)=C(O)[C@@]2(O)C(=O)C3=C(O)c4c(O)cccc4[C@@](C)(O)[C@H]3[C@H](O)[C@@H]12	inactive	–
CCCCOC(=O)[C@@H](C)Oc1ccc(Oc2ccc(C#N)cc2F)cc1	inactive	–
CSC1=N[C@@](C)(c2ccccc2)C(=O)N1Nc1ccccc1	–	0.00477 µM (active)

Compound	outcome	AC50
CCOC(=O)CC(SP(=O)(OC)OC)C(=O)OCC (stereo not given)	inactive	–
Nc1nc(N)nc(NC2CC2)n1	inactive	–
CCCCOC(=O)c1ccccc1C(=O)O	inactive	–
CCOP(=S)(OCC)SCCSCC	–	4.01 µM (active)
CCOP(=S)(OCC)Oc1ccc([N+](=O)[O-])cc1	–	3.67 µM (active)
Nc1c(Cl)cc([N+](=O)[O-])cc1Cl	–	34.5 µM (active)
CC(C)[C@H](C(=O)O[C@H](C#N)c1cccc(Oc2ccccc2)c1)c1ccc(Cl)cc1	inactive	–
CCCCN(CC)c1c([N+](=O)[O-])cc(C(F)(F)F)cc1[N+](=O)[O-]	inactive	–
COP(=O)(OC)OC(Br)C(Cl)(Cl)Br (stereo not given)	inactive	–
CCOP(=S)(OCC)OC(Cl)C(Cl)(Cl)Cl (stereo not given)	inactive	–
CC(Oc1cccc(Cl)c1)C(=O)O (stereo not given)	inactive	–
CCOP(=S)(Oc1cnc(C(C)(C)C)nc1)OC(C)C (stereo not given)	–	2.24 µM (active)
CC(C)N(C(=O)SCC(Cl)=C(Cl)Cl)C(C)C	inactive	–
CCC(=O)Nc1ccc(Cl)c(Cl)c1	–	20 µM (active)
CCOP(=S)(OCC)Oc1ccc2c(C)c(Cl)c(=O)oc2c1	inactive	–
COP(=O)(NC(C)=O)SC (stereo not given)	inactive	–
CSc1nc(NC(C)C)nc(NC(C)C)n1	–	3.97 µM (active)
CNC(=O)Oc1cccc2c1OC(C)(C)O2	–	2.94 µM (active)
CCC(CC)Nc1c([N+](=O)[O-])cc(C)c(C)c1[N+](=O)[O-]	inactive	–
C[Si](Cn1cncn1)(c1ccc(F)cc1)c1ccc(F)cc1	–	20 µM (active)
